Results taken from the supplement of paper PMC11732987, “Enantioselective OTUD7B fragment discovery through chemoproteomics screening and high-throughput optimisation” (Communications Chemistry, 2025).

Legend:
Experiment in all cases: log2 ratio of Biotin-Ahx-Ub-VS probe labelling (fragment/DMSO); higher = less target engagement (more negative = stronger competition), active = hit call of the paper (q ≤ 0.05, log2 ratio ≤ -1)
Details in all cases: compound concentration: 200 uM; treatment time: 3 h
USP9X = USP9X (UniProt Q93008)
How it was run: (§1)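 In triplicate, 495 µg of HEK293T lysate per sample was incubated with fragment at 200 µM or vehicle for 3 h. Biotin-Ahx-Ub-VS was then added to 0.5 µM final for 1 h, and labelled DUBs were captured with NeutrAvidin, digested with LysC and trypsin, and measured by diaPASEF LC-MS/MS. Data are average log2 fragment/vehicle ratios by unpaired t-test from global-median-normalised Spectronaut label-free quantities, restricted to proteins with ≥2 unique peptides.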

UniProt O00487 = target: UniProt O00487
How it was run: as §1

UniProt O00507 = target: UniProt O00507
How it was run: as §1

UniProt P51784 = target: UniProt P51784
How it was run: as §1

UniProt Q5T2D3 = target: T1, UniProt Q5T2D3
T1 sequence (whole entry): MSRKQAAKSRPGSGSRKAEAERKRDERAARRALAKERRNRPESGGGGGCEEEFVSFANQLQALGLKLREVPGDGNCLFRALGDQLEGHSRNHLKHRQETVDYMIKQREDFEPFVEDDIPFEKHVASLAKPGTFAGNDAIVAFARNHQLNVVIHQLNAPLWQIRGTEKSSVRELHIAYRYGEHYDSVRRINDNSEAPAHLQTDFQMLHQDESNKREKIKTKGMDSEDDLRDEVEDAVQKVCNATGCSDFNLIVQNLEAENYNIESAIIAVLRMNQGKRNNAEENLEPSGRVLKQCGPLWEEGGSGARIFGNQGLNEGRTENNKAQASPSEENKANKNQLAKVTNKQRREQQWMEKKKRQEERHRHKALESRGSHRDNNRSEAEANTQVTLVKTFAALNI
How it was run: as §1

UniProt Q8TE49 = target: T2, UniProt Q8TE49
T2 sequence (whole entry): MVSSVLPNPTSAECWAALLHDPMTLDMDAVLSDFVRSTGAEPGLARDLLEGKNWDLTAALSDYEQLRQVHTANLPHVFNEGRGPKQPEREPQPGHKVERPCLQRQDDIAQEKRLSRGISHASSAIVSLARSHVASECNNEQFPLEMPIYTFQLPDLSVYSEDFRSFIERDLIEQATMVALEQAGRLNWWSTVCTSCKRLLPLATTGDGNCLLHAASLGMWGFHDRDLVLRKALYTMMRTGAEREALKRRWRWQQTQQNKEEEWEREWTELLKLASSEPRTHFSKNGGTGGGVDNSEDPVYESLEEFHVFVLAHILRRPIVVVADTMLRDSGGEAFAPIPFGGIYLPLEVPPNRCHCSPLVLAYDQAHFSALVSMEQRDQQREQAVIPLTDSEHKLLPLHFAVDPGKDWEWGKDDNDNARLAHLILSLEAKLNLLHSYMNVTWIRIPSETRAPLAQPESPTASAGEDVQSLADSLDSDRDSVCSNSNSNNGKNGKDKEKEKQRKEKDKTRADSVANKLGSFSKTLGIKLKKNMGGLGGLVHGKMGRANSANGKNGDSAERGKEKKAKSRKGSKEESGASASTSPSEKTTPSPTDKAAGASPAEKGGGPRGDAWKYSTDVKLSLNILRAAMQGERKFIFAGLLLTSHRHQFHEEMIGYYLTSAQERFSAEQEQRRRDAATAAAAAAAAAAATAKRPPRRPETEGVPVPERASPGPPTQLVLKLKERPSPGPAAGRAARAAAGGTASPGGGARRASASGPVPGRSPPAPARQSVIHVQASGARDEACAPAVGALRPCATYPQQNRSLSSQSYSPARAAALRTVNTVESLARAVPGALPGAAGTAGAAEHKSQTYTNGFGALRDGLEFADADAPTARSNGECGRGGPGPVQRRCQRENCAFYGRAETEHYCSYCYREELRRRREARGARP
How it was run: as §1

UniProt Q9P2H5 = target: T3, UniProt Q9P2H5
T3 sequence (whole entry): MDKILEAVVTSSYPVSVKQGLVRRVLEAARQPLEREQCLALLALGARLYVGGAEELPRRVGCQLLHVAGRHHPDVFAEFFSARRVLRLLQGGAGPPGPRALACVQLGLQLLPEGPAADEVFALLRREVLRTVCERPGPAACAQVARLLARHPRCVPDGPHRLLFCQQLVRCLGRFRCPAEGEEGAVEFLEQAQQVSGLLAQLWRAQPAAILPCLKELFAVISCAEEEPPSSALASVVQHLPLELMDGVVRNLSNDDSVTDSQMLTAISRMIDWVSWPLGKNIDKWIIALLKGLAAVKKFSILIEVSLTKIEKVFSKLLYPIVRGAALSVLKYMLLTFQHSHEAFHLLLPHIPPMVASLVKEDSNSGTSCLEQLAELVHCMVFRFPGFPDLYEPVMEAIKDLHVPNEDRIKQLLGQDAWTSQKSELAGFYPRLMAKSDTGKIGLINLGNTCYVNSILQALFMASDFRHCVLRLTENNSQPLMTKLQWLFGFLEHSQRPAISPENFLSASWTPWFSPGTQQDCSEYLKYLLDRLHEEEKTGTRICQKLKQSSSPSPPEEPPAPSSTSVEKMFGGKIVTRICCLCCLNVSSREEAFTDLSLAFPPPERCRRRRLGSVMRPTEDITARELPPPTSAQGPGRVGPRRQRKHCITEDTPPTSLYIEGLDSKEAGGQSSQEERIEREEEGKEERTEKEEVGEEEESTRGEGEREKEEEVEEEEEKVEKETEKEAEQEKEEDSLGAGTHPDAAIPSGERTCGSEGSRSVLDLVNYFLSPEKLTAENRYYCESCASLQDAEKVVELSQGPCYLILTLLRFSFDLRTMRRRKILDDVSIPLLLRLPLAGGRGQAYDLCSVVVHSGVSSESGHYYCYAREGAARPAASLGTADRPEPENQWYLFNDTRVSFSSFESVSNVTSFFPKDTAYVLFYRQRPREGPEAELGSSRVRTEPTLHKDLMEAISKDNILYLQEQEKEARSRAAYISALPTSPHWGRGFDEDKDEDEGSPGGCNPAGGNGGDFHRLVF
How it was run: as §1

UniProt Q9UGI0 = target: T4, UniProt Q9UGI0
T4 sequence (whole entry): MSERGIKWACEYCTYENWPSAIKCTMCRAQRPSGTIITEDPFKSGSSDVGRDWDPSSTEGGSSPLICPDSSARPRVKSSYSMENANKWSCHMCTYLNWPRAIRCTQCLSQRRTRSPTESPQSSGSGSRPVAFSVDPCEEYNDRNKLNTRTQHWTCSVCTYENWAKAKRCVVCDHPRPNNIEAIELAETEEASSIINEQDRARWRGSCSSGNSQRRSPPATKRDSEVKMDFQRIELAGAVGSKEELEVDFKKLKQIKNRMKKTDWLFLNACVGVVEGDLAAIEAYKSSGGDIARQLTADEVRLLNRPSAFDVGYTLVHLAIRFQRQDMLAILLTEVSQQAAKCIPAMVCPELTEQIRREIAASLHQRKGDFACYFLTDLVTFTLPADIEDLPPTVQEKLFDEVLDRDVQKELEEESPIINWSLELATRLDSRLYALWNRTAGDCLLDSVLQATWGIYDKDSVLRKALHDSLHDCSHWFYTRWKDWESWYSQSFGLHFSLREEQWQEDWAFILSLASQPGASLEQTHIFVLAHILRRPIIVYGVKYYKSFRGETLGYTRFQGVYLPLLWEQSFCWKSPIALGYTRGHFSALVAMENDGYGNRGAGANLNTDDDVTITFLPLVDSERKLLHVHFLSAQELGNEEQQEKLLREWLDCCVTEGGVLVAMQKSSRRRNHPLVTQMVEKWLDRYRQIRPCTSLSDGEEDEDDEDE
How it was run: as §1

YOD1 = target: T5, YOD1 (UniProt Q5VVQ6)
T5 sequence (whole entry): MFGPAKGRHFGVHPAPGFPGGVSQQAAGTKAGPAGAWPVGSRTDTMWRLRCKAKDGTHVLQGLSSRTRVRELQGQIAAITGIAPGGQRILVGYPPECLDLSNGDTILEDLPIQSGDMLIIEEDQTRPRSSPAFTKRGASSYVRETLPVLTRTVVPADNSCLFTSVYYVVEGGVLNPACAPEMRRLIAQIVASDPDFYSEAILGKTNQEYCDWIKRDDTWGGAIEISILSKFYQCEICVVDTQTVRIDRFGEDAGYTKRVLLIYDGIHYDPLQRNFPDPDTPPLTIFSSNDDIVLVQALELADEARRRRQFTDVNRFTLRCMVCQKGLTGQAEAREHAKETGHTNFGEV
How it was run: as §1

Measured: log2 ratio of Biotin-Ahx-Ub-VS probe labelling

Sequence of UniProt O00487 (O00487 whole entry): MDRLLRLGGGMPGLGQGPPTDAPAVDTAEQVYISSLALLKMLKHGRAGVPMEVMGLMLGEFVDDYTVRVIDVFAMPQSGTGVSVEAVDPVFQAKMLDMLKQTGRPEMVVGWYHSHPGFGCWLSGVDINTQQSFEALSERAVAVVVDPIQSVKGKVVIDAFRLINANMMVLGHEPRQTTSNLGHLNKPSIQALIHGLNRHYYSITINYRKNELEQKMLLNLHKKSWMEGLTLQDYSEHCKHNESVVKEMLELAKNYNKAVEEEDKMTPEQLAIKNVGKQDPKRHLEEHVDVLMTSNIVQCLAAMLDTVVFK
Sequence of USP9X (Q93008 whole entry, the tested form may be a part): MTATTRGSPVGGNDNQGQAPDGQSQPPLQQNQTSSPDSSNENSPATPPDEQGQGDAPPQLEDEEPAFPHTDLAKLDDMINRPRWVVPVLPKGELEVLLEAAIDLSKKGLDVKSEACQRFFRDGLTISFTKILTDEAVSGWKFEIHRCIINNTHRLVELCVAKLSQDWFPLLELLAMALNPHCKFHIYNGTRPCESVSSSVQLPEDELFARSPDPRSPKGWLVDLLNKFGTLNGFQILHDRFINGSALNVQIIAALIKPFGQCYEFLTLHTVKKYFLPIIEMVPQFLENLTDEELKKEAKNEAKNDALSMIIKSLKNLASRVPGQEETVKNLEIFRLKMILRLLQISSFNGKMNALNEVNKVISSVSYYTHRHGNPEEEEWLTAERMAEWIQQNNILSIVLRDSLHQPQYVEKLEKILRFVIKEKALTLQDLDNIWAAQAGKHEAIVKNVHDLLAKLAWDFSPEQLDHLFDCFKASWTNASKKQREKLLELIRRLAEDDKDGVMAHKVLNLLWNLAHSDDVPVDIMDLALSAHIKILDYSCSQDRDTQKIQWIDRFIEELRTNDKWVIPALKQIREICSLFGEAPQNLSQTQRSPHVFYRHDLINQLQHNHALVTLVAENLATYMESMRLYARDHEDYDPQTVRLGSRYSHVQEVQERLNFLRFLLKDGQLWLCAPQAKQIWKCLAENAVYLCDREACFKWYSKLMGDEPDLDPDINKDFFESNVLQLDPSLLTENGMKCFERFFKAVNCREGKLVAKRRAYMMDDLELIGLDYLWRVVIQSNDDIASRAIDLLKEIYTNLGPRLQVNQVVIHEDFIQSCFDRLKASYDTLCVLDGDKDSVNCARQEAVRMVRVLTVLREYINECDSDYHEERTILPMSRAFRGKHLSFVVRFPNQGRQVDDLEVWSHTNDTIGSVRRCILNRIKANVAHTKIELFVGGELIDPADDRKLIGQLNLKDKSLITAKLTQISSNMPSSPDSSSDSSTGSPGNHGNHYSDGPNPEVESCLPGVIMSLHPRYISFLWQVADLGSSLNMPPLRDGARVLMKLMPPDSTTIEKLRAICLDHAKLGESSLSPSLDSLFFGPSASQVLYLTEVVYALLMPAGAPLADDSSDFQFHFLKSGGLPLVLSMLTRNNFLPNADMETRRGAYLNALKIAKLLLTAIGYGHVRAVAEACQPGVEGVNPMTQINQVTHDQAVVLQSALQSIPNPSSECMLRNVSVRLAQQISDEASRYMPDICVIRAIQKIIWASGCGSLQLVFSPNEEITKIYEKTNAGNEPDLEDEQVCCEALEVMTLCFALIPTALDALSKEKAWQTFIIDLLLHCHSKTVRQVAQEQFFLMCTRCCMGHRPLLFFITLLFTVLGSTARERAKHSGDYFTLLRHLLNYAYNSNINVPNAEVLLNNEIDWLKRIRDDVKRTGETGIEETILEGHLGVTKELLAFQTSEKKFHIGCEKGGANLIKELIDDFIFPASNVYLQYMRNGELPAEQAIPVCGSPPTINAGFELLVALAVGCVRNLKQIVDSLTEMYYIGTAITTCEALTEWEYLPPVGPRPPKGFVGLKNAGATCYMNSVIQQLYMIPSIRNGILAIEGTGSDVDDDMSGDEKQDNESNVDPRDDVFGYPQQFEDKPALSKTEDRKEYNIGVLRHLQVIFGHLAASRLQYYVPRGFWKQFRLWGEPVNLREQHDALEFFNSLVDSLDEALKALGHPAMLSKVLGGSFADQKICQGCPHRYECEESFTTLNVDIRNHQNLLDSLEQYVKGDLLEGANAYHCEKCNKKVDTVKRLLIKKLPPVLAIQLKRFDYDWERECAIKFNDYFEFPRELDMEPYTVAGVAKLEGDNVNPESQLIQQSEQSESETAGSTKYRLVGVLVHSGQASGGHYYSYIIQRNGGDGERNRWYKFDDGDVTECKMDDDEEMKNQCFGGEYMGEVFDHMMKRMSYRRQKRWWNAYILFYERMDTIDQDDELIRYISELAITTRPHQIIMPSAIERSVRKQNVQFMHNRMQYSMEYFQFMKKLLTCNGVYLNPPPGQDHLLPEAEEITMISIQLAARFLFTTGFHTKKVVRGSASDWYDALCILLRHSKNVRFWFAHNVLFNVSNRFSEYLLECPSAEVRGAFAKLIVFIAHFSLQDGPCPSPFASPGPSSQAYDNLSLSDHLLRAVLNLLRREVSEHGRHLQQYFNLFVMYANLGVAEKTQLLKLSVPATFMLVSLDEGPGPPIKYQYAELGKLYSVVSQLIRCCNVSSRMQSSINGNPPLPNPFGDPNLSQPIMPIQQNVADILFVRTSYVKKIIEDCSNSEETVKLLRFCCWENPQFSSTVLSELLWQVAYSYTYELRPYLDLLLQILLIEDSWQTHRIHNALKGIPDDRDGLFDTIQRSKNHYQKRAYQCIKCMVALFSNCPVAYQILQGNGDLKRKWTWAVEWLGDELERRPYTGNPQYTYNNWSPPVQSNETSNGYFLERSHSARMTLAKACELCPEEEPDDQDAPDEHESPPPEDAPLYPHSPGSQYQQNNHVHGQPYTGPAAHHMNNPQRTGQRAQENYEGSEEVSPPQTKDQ
Sequence of UniProt P51784 (P51784 whole entry): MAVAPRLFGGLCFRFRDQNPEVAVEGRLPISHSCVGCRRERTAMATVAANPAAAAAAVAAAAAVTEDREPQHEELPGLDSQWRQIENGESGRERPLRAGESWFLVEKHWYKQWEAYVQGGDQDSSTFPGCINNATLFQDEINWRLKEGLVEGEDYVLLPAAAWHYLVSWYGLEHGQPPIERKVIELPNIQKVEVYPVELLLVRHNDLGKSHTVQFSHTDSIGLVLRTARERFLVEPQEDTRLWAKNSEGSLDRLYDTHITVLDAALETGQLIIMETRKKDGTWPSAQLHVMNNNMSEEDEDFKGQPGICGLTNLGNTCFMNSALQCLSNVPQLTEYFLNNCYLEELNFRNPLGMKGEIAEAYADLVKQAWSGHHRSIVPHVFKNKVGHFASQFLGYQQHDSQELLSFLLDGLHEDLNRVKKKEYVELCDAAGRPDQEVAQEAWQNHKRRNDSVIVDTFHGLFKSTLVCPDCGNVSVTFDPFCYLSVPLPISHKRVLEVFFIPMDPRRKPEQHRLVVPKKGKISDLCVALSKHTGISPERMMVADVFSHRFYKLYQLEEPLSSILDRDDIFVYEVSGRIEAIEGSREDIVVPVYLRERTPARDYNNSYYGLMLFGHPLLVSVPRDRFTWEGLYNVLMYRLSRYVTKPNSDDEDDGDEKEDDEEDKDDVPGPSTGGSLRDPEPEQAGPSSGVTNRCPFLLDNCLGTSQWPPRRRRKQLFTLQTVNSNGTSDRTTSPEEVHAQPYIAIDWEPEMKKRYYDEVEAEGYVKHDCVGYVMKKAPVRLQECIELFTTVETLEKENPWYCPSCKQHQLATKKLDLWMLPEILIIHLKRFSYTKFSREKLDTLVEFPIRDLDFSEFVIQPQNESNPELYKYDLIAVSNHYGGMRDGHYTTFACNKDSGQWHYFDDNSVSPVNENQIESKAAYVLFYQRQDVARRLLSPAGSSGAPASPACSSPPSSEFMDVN

CC1Cc2ccccc2N1C(=O)CCl (centres undefined)
inactive: USP9X -0.267 | UniProt O00487 -0.194 | UniProt O00507 -0.438 | UniProt P51784 -0.254 | UniProt Q5T2D3 -0.151 | UniProt Q8TE49 -0.28 | UniProt Q9P2H5 -0.127 | UniProt Q9UGI0 -0.604 | YOD1 -0.114
